What was measured:
Experiment in all cases: universal protein binding microarray (PBM); transcription factors of Arabidopsis thaliana; high values mean tight binding
[1] = target: T1, GST-ANAC092(1-176) (Arabidopsis thaliana, UniProt Q9FKA0 1-176); settings: protein: recombinant; tags: GST; chain copies: 2; dsDNA, one strand shown
T1 sequence: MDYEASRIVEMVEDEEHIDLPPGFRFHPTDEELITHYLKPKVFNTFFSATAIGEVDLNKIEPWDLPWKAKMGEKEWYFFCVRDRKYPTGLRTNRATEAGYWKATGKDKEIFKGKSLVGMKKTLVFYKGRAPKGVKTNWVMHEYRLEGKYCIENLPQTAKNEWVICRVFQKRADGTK
Method in brief: (§1)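 GST-tagged NAC-domain, full-length or DNA-binding-domain proteins were induced in cells, with zinc acetate added for zinc-finger proteins. They were purified on glutathione–Sepharose 4B and quantified by A280 or anti-GST western blot. Each was applied at 200 to 500 nM final, in duplicate, to custom all-10-mer Agilent 4 × 180K arrays made double-stranded by primer extension, with gapped and ungapped 8-mers scored. Binding is the normalised enrichment score (E-score).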

[2] = target: T2, GST-ANAC019 NAC domain (Arabidopsis thaliana, UniProt Q9C932 14-162); settings: protein: recombinant; tags: GST; chain copies: 2; dsDNA, one strand shown
T2 sequence: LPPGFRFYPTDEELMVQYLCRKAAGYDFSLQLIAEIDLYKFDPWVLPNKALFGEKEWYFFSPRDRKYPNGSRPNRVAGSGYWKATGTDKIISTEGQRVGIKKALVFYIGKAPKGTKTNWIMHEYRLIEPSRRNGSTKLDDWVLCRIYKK
Method in brief: as §1

[3] = target: T3, GST-ATAF1 NAC domain (Arabidopsis thaliana, UniProt Q39013 7-158); settings: protein: recombinant; tags: GST; chain copies: 2; dsDNA, one strand shown
T3 sequence: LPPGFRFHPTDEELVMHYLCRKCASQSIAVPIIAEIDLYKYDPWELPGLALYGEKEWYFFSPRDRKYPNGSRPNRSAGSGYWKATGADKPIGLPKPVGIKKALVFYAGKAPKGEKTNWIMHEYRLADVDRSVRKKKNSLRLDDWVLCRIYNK
Method in brief: as §1

[4] = target: T4, GST-ANAC092(1-285) full length (Arabidopsis thaliana, UniProt Q9FKA0 1-285); settings: protein: recombinant; tags: GST; chain copies: 2; dsDNA, one strand shown
T4 sequence: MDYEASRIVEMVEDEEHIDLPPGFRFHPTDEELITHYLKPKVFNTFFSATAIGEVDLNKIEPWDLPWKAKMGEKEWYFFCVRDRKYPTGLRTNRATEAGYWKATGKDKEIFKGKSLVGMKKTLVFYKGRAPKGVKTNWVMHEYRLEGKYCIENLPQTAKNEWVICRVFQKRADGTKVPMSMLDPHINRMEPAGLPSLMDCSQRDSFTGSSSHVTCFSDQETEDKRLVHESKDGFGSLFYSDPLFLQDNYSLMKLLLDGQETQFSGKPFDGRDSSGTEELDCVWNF
Method in brief: as §1

[5] = target: T5, GST-NAP(1-166) (Arabidopsis thaliana, UniProt O49255 1-166); settings: protein: recombinant; tags: GST; chain copies: 2; dsDNA, one strand shown
T5 sequence: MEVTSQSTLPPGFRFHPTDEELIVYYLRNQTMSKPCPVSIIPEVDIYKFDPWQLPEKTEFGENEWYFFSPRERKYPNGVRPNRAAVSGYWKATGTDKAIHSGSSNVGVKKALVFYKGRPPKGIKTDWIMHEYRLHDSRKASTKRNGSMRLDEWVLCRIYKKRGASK
Method in brief: as §1

[6] = target: T6, GST-NST2(1-184) (Arabidopsis thaliana, UniProt Q9M274 1-184); settings: protein: recombinant; tags: GST; chain copies: 2; dsDNA, one strand shown
T6 sequence: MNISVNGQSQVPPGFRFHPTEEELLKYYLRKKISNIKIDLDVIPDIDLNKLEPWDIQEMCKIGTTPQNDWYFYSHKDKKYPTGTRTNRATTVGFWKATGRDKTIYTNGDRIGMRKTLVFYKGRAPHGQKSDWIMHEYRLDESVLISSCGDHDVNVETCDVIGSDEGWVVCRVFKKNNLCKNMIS
Method in brief: as §1

[7] = target: T7, GST-SND1(1-203) (Arabidopsis thaliana, UniProt Q9LPI7 1-203); settings: protein: recombinant; tags: GST; chain copies: 2; dsDNA, one strand shown
T7 sequence: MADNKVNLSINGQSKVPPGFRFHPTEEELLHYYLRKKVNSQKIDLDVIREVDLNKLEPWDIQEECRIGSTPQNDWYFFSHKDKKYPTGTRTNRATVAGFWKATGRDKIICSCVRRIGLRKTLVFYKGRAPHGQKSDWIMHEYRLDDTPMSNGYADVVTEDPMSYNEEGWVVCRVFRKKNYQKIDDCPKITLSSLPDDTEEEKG
Method in brief: as §1

[8] = target: T8, GST-VND7 NAC domain (Arabidopsis thaliana, UniProt Q9C8W9 9-158); settings: protein: recombinant; tags: GST; chain copies: 2; dsDNA, one strand shown
T8 sequence: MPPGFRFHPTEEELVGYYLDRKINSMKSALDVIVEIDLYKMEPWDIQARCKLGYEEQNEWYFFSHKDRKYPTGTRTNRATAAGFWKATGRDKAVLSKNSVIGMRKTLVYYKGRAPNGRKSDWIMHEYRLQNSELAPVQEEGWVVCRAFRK
Method in brief: as §1

[9] = target: GST-NTL6(1-168) (Arabidopsis thaliana, UniProt Q9SCK6 1-168); settings: protein: recombinant; tags: GST; chain copies: 2; dsDNA, one strand shown
Sequence of GST-NTL6(1-168) (Q9SCK6 1-168): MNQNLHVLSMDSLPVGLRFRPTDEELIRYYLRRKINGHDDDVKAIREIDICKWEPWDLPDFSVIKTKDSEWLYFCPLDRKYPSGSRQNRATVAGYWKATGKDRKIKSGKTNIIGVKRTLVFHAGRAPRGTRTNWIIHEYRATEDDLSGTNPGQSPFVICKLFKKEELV
Method in brief: as §1

[10] = target: T9, GST-NTL8 NAC domain (Arabidopsis thaliana, UniProt Q9XIN7 14-156); settings: protein: recombinant; tags: GST; chain copies: 2; dsDNA, one strand shown
T9 sequence: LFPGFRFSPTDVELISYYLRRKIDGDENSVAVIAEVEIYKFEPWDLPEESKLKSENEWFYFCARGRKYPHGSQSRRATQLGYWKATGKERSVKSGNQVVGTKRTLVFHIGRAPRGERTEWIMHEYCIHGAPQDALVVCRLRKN
Method in brief: as §1

[11] = target: T10, GST-ANAC055(1-171) (Arabidopsis thaliana, UniProt Q9LDY8 1-171); settings: protein: recombinant; tags: GST; chain copies: 2; dsDNA, one strand shown
T10 sequence: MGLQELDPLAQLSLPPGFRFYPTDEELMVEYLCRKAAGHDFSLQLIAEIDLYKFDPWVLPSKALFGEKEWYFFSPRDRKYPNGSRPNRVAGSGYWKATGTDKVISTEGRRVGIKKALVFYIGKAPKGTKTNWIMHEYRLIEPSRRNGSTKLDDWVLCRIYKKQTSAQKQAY
Method in brief: as §1

[12] = target: GST-WRKY1(266-371) (Arabidopsis thaliana, UniProt Q9SI37 266-371); settings: protein: recombinant; tags: GST; dsDNA, one strand shown
Sequence of GST-WRKY1(266-371) (Q9SI37 266-371): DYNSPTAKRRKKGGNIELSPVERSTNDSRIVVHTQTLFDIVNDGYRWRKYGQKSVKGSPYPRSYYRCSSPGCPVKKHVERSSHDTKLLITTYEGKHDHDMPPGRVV
Method in brief: as §1

| Sequence | binding signal [1] | binding signal [2] | binding signal [3] | binding signal [4] | binding signal [5] | binding signal [6] | binding signal [7] | binding signal [8] | binding signal [9] | binding signal [10] | binding signal [11] | binding signal [12] |
| --- | --- | --- | --- | --- | --- | --- | --- | --- | --- | --- | --- | --- |
| AAGCACGC | 0.32 E-score | 0.127 E-score | 0.121 E-score | 0.407 E-score | 0.0699 E-score | 0.0521 E-score | 0.21 E-score | 0.0817 E-score | – | – | – | – |
| GAAGGGAA | 0.091 E-score | 0.101 E-score | – | – | – | 0.0954 E-score | 0.112 E-score | 0.0803 E-score | 0.227 E-score | 0.44 E-score | – | – |
| AAGGAAGC | 0.219 E-score | – | – | 0.13 E-score | – | 0.185 E-score | 0.175 E-score | – | 0.43 E-score | 0.188 E-score | 0.0894 E-score | – |
| GGGGAAAC | 0.177 E-score | 0.152 E-score | – | 0.217 E-score | 0.12 E-score | – | 0.209 E-score | – | 0.17 E-score | 0.412 E-score | – | – |
| CTTTGACC | 0.051 E-score | – | – | – | – | – | 0.0526 E-score | – | – | – | – | 0.488 E-score |
| AGTCTACG | – | 0.0568 E-score | – | – | – | – | 0.115 E-score | – | – | – | – | 0.401 E-score |
| AAAGTCAA | – | – | 0.118 E-score | – | – | 0.0787 E-score | 0.118 E-score | – | 0.0854 E-score | – | 0.0717 E-score | 0.49 E-score |
| CTTAGTCA | – | – | 0.101 E-score | – | – | – | 0.118 E-score | – | 0.243 E-score | 0.091 E-score | – | 0.424 E-score |
| GTCAAGAA | 0.0716 E-score | – | 0.114 E-score | 0.124 E-score | 0.0595 E-score | 0.0986 E-score | 0.052 E-score | – | – | – | 0.0615 E-score | 0.436 E-score |
| CTGTTGAC | 0.105 E-score | 0.107 E-score | – | 0.0644 E-score | – | – | 0.0669 E-score | – | – | – | – | 0.48 E-score |
| TAGGGAAA | 0.106 E-score | 0.0861 E-score | 0.088 E-score | 0.115 E-score | – | – | 0.0953 E-score | – | 0.177 E-score | 0.438 E-score | – | – |
